Experimental data: ChEMBL document CHEMBL1157539, “Thousands of chemical starting points for antimalarial lead identification” (Nature, 2010)

Each compound was assayed on HepG2 (assay: GSK_TCMDC: Percent inhibition of human HepG2 cell line. Test compounds present at 10uM.).
Type: functional

Compound	Inhibition [%]
CCCCOC(=O)C1=C(C)NC2=C(C(=O)CC(c3ccc(OC)c(OC)c3)C2)C1c1ccc(O)cc1 (stereo not given)	0
COc1cc2c(cc1C(F)(F)F)N(C(=O)Nc1cc(F)cc(-c3cncnc3)c1)CC2	15
Cn1cc(C(=O)Nc2cccc(-c3cccc(-c4nc5ccccc5[nH]4)c3)c2)n(C)c1=O	0
COc1cccc(CNC[C@@H](O)[C@H](Cc2ccccc2)NC(=O)c2cc(N3CCCC3=O)c3[nH]cc(C(C)C)c3c2)c1	5
NS(=O)(=O)c1cncc(-c2ccc3nccc(-c4cn[nH]c4)c3n2)c1	33
O=C(NCCCCN1CC=C(c2ccc3c(c2OCC2CC2)CCCC3)CC1)c1ccc(-c2ccc(C(F)(F)F)cc2)cc1	25
CC(C)(C)c1ccc(CN2CCC(NC(=O)c3ccc(-c4ccccc4Cl)s3)CC2)cc1.O=C(O)C(F)(F)F	36
CN1CCC(NCCS(=O)(=O)c2cccc(Nc3ccc(-c4cccc(F)c4)cn3)c2)CC1	27
Cl.NCCCCc1c(-c2ccc(Cl)c(Cl)c2)[nH]c2ccc(Cl)cc12	33
CCOC(=O)N1CCC(NC(=O)c2ccc(C(C)(C)C)cc2OC)CC1	0
Cc1cc(OCCCN2CCC(NS(=O)(=O)c3cccc(Br)c3)CC2)c2ccccc2n1	28
Cn1cc(CN2CCCC(COC(c3ccc(F)cc3)c3ccc(F)cc3)C2)cn1 (stereo not given)	15
Oc1ccc(Nc2nc(NCc3ccccc3)c3ccccc3n2)cc1	33
CCCCOP(=O)(OCCCC)C(=Cc1ccc(O)c2ccccc12)P(=O)(OCCCC)OCCCC	1
CC1(CCc2ccccc2)N=C(N)N(Cc2ccccc2)C(=O)C1c1ccc(Cl)c(Cl)c1.O=C(O)C(F)(F)F (stereo not given)	100
O=C(Nc1ccc(-c2cccc(-c3nc4ccccc4[nH]3)c2)cc1)Nc1ccc(Cl)c(Cl)c1	61
Cc1ccc2[nH]c(C)cc(=NN=Cc3ccc(Cl)cc3)c2c1	0
O=C(O)C(F)(F)F.O=S(=O)(NC1CCN(c2ccnc3cc(Cl)ccc23)C1)c1ccc(F)cc1 (stereo not given)	3
Nc1nc(N)c2c(ccc3c2ccn3Cc2ccccc2)n1	64
Cc1nc(C)c(-c2ccc(C(=O)c3ccc(Cl)cc3)cc2)c(O)c1Br	10

Compound	Inhibition [%]
CN(C)C=Nc1ccc(OCCCCCCOc2ccc(N=CN(C)C)cc2)cc1.Cc1ccc(S(=O)(=O)O)cc1	26
O=C(Nc1ccc(Cl)c(Cl)c1)Nc1ccc(F)c([N+](=O)[O-])c1	49
CCC[C@@H]([C@@H](CC1CCCCC1)C(=O)N[C@H](C(=O)Nc1nccs1)C(C)(C)SCCNC(=O)OCc1ccccn1)N(O)C=O	17
COc1ccc2nccc(N3CCCN(CCNCc4ccc5c(n4)NC(=O)CS5)CC3)c2n1.Cl	8
CN(C)CCN(C)Cc1ccc(-c2ccc3c(Nc4ccc(Cl)cc4F)ccnc3c2)o1	20
Cl.c1ccc2c(Nc3ccc(Oc4ccc(Nc5c6ccccc6nc6ccccc56)cc4)cc3)c3ccccc3nc2c1	21
O=C(NCCCCCN1CCC(c2ccc(O)cc2)CC1)c1ccc(-c2ccccc2)cc1	28
CS(=O)(=O)Nc1ccc2[nH]cc(C3CCN(CC4CCC(NC(=O)/C=C/c5ccc(Cl)c(Cl)c5)CC4)CC3)c2n1 (stereo not given)	2
Cc1ccc(NC(=O)C2CCC2)cc1-c1ccc(C(=O)NCC2CC2)cc1	13
C[C@@H]([C@@H](CCCCc1ccccc1)C(=O)N[C@H](C(=O)Nc1cccnc1)C(C)(C)C)N(O)C=O	0
Cc1ccc(C(NC(=O)C2CCCCC2)c2ccc3cccnc3c2O)cc1 (stereo not given)	69
CC(CCc1ccccc1)NCC(O)c1cccc([N+](=O)[O-])c1 (stereo not given)	0
Cl.Nc1nc(Nc2cccc(O)c2)nc2ccccc12	25
Cc1noc(C)c1-c1cccc(CNCc2cccc(-c3ccc(-c4nc5cccc(C)c5[nH]4)cc3)c2)c1.O=C(O)C(F)(F)F	24
O=C(CCCCCNC(=O)c1ccc(O)c(-c2ccc(Cl)c(Cl)c2)c1)NCCN1CCCCC1	0
COc1cc(OC)c(OC)cc1C=NN=c1cc(C)[nH]c2ccccc12	5
O=C(Nc1ccc2c(c1)CCC2)c1ccc(CN2CCCN(Cc3cccc(O)c3)CC2)cc1.O=C(O)C(F)(F)F	45
O=C(CCN1CCCCC1)Nc1ccc(Nc2nccc(NCC(O)c3ccccc3)n2)cc1 (stereo not given)	18
O=C(NCCCCCN1CCC(c2c[nH]c3ccccc23)CC1)Nc1ccc(Br)cc1	24
CN(C)S(=O)(=O)c1cc(-c2ccc3nccc(-c4cccc(S(N)(=O)=O)c4)c3c2)cnc1N	35
